The record followed here is the supplement of paper PMC11732987, “Enantioselective OTUD7B fragment discovery through chemoproteomics screening and high-throughput optimisation” (Communications Chemistry, 2025).

Assay in all cases: log2 ratio of Biotin-Ahx-Ub-VS probe labelling (fragment/DMSO); higher = less target engagement (more negative = stronger competition), active = hit call of the paper (q ≤ 0.05, log2 ratio ≤ -1)
Conditions in all cases: compound concentration: 200 uM; treatment time: 3 h

The target in one experiment is T1, ALG13 (UniProt Q9NP73).
T1 sequence (whole entry): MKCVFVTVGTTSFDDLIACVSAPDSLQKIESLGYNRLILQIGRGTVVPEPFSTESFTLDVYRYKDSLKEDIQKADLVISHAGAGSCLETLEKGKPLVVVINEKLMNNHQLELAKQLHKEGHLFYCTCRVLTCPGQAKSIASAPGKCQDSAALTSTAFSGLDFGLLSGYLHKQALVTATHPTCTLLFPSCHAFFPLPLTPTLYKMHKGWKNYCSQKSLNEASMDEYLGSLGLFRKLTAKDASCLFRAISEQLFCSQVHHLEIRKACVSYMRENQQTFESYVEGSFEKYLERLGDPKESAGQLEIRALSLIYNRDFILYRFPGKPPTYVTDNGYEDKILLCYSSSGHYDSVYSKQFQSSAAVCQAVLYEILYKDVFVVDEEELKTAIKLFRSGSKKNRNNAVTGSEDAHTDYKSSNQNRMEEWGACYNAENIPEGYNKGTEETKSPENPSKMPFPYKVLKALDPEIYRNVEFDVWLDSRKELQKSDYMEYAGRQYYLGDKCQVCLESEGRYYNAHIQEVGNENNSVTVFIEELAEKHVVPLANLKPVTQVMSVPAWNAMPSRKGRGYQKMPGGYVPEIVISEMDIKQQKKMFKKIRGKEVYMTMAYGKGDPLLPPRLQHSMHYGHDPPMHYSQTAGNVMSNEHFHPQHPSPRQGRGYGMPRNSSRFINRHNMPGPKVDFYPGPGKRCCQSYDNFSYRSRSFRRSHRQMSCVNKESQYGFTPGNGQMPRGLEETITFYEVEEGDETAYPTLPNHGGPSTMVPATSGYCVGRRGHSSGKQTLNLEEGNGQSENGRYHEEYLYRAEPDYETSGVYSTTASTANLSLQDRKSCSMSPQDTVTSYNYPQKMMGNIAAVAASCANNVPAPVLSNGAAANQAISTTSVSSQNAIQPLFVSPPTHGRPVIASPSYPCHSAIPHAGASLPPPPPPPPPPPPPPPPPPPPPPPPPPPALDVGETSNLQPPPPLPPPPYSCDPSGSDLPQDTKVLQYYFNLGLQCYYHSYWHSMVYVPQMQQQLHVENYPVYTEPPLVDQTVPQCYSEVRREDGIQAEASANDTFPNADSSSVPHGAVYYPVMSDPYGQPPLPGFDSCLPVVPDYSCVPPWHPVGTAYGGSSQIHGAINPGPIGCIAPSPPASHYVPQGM
In short, it runs like this:
(§1)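 Lysate from HEK293T cells, 495 µg per sample in Tris/CHAPS/IGEPAL buffer with protease inhibitors, was treated for 3 h in triplicate with fragment at 200 µM or vehicle. Biotin-Ahx-Ub-VS was next added at 0.5 µM final for 1 h. The labelled DUBs were enriched with NeutrAvidin, digested with LysC and trypsin, and run by diaPASEF LC-MS/MS, with values given as average log2 fragment/vehicle ratios by unpaired t-test on global-median-normalised Spectronaut quantities of proteins with ≥2 unique peptides.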

Another experiment deals with ATXN3 (UniProt P54252). The method in brief:
as §1

The target in a further experiment is T2, BAP1 (UniProt Q92560).
T2 sequence (whole entry): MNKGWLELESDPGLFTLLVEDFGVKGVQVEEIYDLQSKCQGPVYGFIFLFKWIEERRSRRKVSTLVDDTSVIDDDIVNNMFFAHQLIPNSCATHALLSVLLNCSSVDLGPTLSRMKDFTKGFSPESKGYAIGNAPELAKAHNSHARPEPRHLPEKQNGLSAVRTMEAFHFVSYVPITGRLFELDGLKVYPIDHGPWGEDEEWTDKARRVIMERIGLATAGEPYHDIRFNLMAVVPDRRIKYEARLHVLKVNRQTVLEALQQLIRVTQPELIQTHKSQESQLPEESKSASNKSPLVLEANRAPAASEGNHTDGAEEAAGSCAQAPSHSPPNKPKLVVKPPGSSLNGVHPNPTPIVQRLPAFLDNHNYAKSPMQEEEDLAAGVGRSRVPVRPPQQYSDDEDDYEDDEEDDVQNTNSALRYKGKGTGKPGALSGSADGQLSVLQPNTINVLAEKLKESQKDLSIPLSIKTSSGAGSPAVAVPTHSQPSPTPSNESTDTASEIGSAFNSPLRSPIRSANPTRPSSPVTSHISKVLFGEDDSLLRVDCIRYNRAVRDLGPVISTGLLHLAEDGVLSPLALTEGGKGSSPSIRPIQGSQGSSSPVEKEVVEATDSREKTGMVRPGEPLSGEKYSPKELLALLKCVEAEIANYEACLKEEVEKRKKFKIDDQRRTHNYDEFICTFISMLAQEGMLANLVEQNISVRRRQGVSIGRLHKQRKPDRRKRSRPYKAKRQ
The method in brief: as §1

In a further experiment the target is EIF3F (UniProt O00303). In short, it runs like this:
as §1

The target in a further experiment is EIF3H (UniProt O15372). In short, it runs like this:
as §1

For a further experiment, the target named is T3, FAM105A (UniProt Q9NUU6).
T3 sequence (whole entry): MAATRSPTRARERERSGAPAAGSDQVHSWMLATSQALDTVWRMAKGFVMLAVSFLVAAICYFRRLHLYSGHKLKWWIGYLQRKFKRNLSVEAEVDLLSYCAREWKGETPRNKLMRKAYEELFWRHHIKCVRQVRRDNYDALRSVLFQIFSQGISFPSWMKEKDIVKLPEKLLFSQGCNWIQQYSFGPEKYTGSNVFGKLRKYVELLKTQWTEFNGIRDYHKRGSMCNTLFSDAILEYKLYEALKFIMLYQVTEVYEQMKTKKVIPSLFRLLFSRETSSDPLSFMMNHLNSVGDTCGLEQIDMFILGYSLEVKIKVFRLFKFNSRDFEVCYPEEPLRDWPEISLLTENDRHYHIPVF
In short, it runs like this:
as §1

Another experiment concerns the target OTUB1 (UniProt Q96FW1). In short, it runs like this: as §1
The target of another experiment is T4, OTUD4 (UniProt Q01804).
T4 sequence (whole entry): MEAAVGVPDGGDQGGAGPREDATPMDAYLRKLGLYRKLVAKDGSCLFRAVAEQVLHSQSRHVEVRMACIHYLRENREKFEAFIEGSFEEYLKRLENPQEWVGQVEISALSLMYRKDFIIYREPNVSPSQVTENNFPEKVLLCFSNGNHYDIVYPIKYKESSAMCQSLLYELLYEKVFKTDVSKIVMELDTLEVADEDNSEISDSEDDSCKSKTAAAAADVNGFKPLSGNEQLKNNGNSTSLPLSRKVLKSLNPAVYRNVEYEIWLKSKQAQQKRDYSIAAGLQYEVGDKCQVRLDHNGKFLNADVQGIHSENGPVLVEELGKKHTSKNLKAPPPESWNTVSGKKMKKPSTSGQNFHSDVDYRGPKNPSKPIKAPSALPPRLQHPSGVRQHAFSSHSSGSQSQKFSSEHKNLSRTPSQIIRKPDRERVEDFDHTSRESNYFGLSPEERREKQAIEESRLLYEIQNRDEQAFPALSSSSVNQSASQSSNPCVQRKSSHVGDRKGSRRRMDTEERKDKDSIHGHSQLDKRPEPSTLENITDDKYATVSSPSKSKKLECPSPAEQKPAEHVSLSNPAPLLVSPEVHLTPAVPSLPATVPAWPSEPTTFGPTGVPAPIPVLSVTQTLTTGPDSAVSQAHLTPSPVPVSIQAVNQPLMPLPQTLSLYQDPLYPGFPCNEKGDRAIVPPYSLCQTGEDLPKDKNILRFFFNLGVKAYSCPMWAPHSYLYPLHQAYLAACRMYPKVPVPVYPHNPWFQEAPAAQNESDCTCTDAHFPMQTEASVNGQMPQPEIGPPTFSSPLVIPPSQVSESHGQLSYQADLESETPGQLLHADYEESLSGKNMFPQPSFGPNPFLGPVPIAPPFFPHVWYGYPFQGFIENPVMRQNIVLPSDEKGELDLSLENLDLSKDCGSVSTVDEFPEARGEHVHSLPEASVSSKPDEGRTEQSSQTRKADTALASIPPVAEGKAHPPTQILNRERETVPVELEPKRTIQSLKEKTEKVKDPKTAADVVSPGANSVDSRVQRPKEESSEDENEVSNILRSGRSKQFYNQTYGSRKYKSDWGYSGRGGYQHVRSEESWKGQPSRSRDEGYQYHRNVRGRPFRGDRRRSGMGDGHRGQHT
In short, it runs like this: as §1

Another experiment deals with T5, OTUD5 (UniProt Q96G74).
T5 sequence (whole entry): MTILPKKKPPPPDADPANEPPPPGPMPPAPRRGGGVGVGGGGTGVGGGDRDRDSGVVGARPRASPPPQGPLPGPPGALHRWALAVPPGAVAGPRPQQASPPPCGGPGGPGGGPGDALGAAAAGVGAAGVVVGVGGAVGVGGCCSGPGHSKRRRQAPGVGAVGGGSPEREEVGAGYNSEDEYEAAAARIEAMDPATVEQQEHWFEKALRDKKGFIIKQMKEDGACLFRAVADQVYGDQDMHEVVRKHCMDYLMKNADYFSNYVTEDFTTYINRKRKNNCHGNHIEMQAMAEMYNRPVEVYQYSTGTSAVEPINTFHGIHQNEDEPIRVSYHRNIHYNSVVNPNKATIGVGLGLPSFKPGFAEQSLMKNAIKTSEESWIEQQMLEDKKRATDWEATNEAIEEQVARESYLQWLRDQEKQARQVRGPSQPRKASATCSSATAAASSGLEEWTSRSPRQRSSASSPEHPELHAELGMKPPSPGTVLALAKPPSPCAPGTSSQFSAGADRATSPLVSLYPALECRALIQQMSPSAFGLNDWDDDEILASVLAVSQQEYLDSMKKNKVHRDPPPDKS
The method in brief:
as §1

Unmarked numbers belong to inactive results.

Chain of EIF3H (O15372 whole entry): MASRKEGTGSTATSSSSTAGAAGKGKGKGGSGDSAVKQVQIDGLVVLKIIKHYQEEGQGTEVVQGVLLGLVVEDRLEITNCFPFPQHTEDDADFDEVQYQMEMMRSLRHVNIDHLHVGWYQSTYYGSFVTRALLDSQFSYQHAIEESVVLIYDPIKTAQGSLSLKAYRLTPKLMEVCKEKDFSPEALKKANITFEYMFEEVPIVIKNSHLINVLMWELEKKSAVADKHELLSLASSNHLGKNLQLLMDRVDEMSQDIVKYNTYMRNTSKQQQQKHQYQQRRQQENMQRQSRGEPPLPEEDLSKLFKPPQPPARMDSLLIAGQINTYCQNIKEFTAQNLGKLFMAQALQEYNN
Chain of ATXN3 (P54252 whole entry): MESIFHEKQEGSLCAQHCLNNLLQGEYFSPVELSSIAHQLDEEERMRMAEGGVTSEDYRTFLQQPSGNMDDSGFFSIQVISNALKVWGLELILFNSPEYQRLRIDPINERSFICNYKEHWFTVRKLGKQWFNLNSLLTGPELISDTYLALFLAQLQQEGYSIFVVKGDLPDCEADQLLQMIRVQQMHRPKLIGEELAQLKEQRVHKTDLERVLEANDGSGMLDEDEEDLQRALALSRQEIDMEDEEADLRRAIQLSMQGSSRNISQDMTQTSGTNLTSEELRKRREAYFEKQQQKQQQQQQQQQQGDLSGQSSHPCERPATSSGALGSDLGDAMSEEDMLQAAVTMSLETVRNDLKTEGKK
Chain of EIF3F (O00303 whole entry): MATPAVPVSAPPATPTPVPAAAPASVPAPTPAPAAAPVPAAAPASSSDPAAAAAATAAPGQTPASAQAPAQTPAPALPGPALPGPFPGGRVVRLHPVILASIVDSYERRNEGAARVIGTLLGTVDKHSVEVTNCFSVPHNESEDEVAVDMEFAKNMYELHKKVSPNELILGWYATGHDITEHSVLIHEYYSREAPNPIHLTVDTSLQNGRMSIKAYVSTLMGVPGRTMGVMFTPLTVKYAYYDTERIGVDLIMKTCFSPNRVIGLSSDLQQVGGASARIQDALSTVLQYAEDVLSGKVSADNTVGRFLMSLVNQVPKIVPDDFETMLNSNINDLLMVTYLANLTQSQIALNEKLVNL
Chain of OTUB1 (Q96FW1 whole entry): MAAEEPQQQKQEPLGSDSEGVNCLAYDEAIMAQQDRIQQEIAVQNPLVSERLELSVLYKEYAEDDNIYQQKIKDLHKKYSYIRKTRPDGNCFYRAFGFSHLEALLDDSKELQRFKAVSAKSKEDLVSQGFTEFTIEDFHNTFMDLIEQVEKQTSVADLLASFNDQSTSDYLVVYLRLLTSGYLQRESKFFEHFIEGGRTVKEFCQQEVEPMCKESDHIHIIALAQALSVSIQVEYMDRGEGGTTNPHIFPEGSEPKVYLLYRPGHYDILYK

Regarding `Cc1cc(NC(=O)CCl)n(-c2ccccc2)n1`, the “log2 ratio of Biotin-Ahx-Ub-VS probe labelling” value (“log2 ratio” below) with ALG13 was -0.0258; in the experiment with ATXN3, -0.205; in the experiment with BAP1, -3.5 (active); in the experiment with EIF3F it was -0.154; with EIF3H it was 0.0602; with FAM105A, 0.513. In addition, the “log2 ratio” value is -0.315 with OTUB1, 0.184 with OTUD4 and -0.222 in the experiment with OTUD5.

For the compound `O=C(CCl)Nc1nc(-c2cccs2)cs1`, the “log2 ratio” value was 0.184 in the experiment with ALG13; -0.6 with ATXN3; -3.09 (active) with BAP1; -0.0224 in the experiment with EIF3F; 0.216 in the experiment with EIF3H; -0.186 with FAM105A. In addition, the “log2 ratio” value was 0.196 with OTUB1, -0.708 with OTUD4 and -0.636 in the experiment with OTUD5.

As for `O=C(CCl)Nc1ccc(F)cc1F`, the “log2 ratio” value was 0.182 in the experiment with ALG13; -0.351 with ATXN3; -2.82 (active) in the experiment with BAP1; -0.155 with EIF3F; 0.108 in the experiment with EIF3H; 0.102 with FAM105A. In addition, the “log2 ratio” value was -0.293 with OTUB1, -0.268 with OTUD4 and -0.5 in the experiment with OTUD5.

Regarding `O=C(CCl)Nc1cc(Cl)ccc1-n1cncn1`, the “log2 ratio” value was 0.0898 with ALG13; -0.881 with ATXN3; -3 (active) with BAP1; -0.457 with EIF3F; 0.376 with EIF3H; 0.14 with FAM105A. The “log2 ratio” value with OTUB1 is -0.487; in the experiment with OTUD4, -0.779; with OTUD5 it was -1.05 (active).
